From PubChem BioAssay AID1571 (National Center for Advancing Translational Sciences (NCATS), 2009)
Records with an inconclusive call do not appear. Where a call stands in place of a potency, no number is given. Values without a mark were called inactive. Calls of active or inactive are those of the source. Calls follow the shape of the dose curve; as a rule, active = well fitted curve in the direction sought with a large enough effect; inconclusive = small, poorly fitted or top-dose-only effect, or effect the other way; inactive = flat fitted curve, though single readings scatter.

Assay: Total Fluorescence Confirmation Counterscreen for Inhibitors of the Interaction of Thyroid Hormone Receptor and Steroid Receptor Coregulator 2, Fluorescein Fluoroprobe
Outline: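 Human TRbeta ligand-binding domain (0.6 uM) with 20 nM fluorescein-labelled SRC2 peptide, 1 uM T3, 5% DMSO, Tris pH not given; 5 hr ambient incubation. Total fluorescence (S + 2P, parallel plus perpendicular channels) flags fluorescent or light-absorbing compounds; % activity per concentration.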

Row | SMILES | total fluorescence change, positive = fluorescent | Potency
1 | CC(=O)c1cccc(NC(=O)COC(=O)c2ccc(S(C)(=O)=O)c([N+](=O)[O-])c2)c1 | 9.6% [at 11.6 µM] | –
2 | CN1N=C(C(C)(C)C)CC1=O | – | inactive
